22 sequences from the supplement of paper PMC6555819 can be followed below.

The assay relates to RARa homodimer (NR concentration 270 nM). Description: PBM binding z-score (relative to random genomic background probes); higher = stronger binding; sequences stand for … in GC…GCGATTGACAGCGTAGAATGAAGG
In a few lines: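 Random background probes are the reference for binding z-scores. These scores derive from regression-normalized fluorescence on custom Agilent 4×180K protein-binding microarrays incubated 1 h with ligand-free nuclear receptor dimers. Binding was detected with antibodies against each partner (one per run).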
As for TCGAGTAGGTTAGGGGCATTCACAATGGCGTCGA, the PBM binding z-score was -0.0724. For the sequence TCAAATAGGTAAACAGGTGAAAGTCCGTAAGTTA, the PBM binding z-score is 1.7. The result for CTACCAAGGTGAACAAGGTCGGTGATTACTATTC reads 0.0895; that for GCATATAGGTAATACAAGGTGAATGTCCGATTGT, 0.84. In the case of CATCAAAGTTCAAGGTAACGTAACAGAAAGCAGC it was 2.21. In the case of ATATGTAGGTTAGCTGGGATCATTCAGACTAGGC it was 0.6. Turning to ACTTACGGTTCAACGAGGTTATAGCACGCGTATA, the PBM binding z-score was found to be 0.973. The result for CCTACTCGGCCAAAGGTCATTGATTCCAATGCTC reads 1.19; that for CCTAGTTGGTCAGGAGGTGACACACCGGATATGA, 0.818. Sequence TGACCAAGGTGAAGGTCGTTGATCCCTCTGTAGA returned a PBM binding z-score of -0.922. The result for GGAACGAGGGCATACGAGTTGATAGCATGGCGAT reads -0.394. The result for TCTATTAGTTGAAGGGCGACCGACGAGTCCGTTT reads 0.844.

TCTTGTAGATCAAGCAGGTTGAGAAAGCCTGAGT yielded a PBM binding z-score of -0.364.

ACAGACAGGTGATGAATGTAACTCAGGCTATCAT showed a PBM binding z-score of 0.656.

The sequence AGAATGAGGTTACCACAGATCAGGGAAACGCTTG displayed a PBM binding z-score of 0.262. The result for ACAGACAGGTGAGGAAGGTAACTCAGGCTATCAT reads 0.0819; that for GATACAGGGTCAAGCCCAGAGTACGCGTATTGAT, 0.476; that for CCTTACGGGTCAAGGCTATAGCACGGGTGGTACG, 0.855. The result for CCTAGTTGGTCAGTAGGTCACACACCGGATATGA reads 2.47. The result for AATCGGAGGACAAAGGTCAGAGCTACGCCAGTGA reads 0.693.

CAAACTAGGTCAAGAGGACAAAGTCCGCTTCCCG gave a PBM binding z-score of 0.947. The result for CCTAGCAGGCCAGGGTCATTCAAGCATTTCGCTT reads -0.222.
